# Compounds with a hit are over-represented: about 19% of the library has one in this group of screens.
# HT1080-NT tox: kills 2HG-producing HT-1080-NT fibrosarcoma cells; HT-1080-NT fibrosarcoma viability, CellTiter-Glo ATP luminescence, 48 h; Potency, µM (top dose mostly 46.1 µM), inactives show top-dose activity, negative = less viability, hits mostly cytotoxic; 360,000 compounds, 1.6% hits;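 further: NT is the 2HG producing partner of a matched IDH1 knockdown line; potency means the concentration at half of the fitted maximal effect; 0% = DMSO-treated cells and -100% = media-only wells without cells; nearly all actives have a fitted effect of over 55% in size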
#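 Viability of the 2HG-overproducing fibrosarcoma line after 48 hours of compound exposure at 37 degrees C was determined by luminescence with CellTiter-Glo, and concentration-effect curves were then fitted and categorized.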
# HT1080 IDH1KD tx: toxicity to HT-1080 IDH1 knockdown cells (counter line); HT-1080 IDH1 knockdown viability, ATP luminescence, 48 h; Potency, µM (series often up to 46.1 µM), inactives show top-dose activity, negative = toxicity, most hits filed as cytotoxic; 360,000 compounds, 2% hits; AID 686971;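 further: potency means the concentration at half of the fitted maximal effect; 0% = DMSO wells and -100% = cell-free medium wells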
#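 Using the IDH1-knockdown HT-1080 line run in the same batch and compound series as the NT line, viability after 48 h at 37 °C was determined by CellTiter-Glo luminescence and expressed as % activity.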
# DT40 TDP1 no CPT: qHTS for Inhibitors of human tyrosyl-DNA phosphodiesterase 1 (TDP1): qHTS in cells in absence of CPT; DT40 Tdp1-/- hTDP1 cells, no CPT, ATP luminescence, 48 h; Potency, µM (top dose mostly 46.2 µM), without a hit: at the highest dose activity change, negative = growth inhibition, actives largely listed as inhibitors; 420,000 compounds, 15% hits; further: potency means the concentration at half of the fitted maximal effect; nearly all actives have a fitted effect of over 55% in size
#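 Growth kinetics read by CellTiter-Glo luminescence after ≥48 hr at 37 °C. Cells: DT40 Tdp1-/- stably carrying human TDP1, 400 per well, compound exposure in the absence of CPT (DMSO vehicle).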
# TDP1 cell CPT: DT40-hTDP1 cell growth loss with CPT | chicken DT40 Tdp1-/-;hTDP1 cells + 20 nM CPT, ATP luminescence, 48 h | Potency, µM (series often up to 46.2 µM), inactives show at the top dose activity change, negative = growth inhibition, hits mostly inhibitors | 420,000 compounds, 12% hits | AID 686979; further: potency means the concentration at half of the fitted maximal effect; nearly all actives have a fitted effect of over 55% in size
#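 Cell growth measured by CellTiter-Glo luminescence after a minimum 48 h, 37 C compound exposure with 20 nM CPT in Tdp1-knockout DT40 cells stably expressing hTDP1, seeded 400/well; qHTS titration format.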
# IL-1B inflam inh: inflammasome signaling inhibition, IL-1 beta readout. activity change, % at 57.5 µM. 360,000 compounds, 4.7% hits. AID 743279. THP-1 LPS/ATP IL-1B secretion, AlphaLISA, 16 h; hits give low values; in the data active means activity change below about -50%; inconclusive means mostly about -30% to -49%
#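 Secreted IL-1B measured by AlphaLISA bead assay after 16 h compound exposure of THP-1 cells; compounds (final up to 57.5 uM) added 1 h before LPS (250 ng/mL) and ATP (1.25 mM) stimulation; lower signal means less secretion.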
# The depositor's hits bear a star; ? = inconclusive; . = not tested or not shown. Unless noted, the call rests on the fitted dose curve; in most records, active means well fitted curve in the direction sought with a large enough effect; inconclusive means small, poorly fitted or top-dose-only effect, or another doubt; inactive means no such curve, though single readings can be large; an effect the other way counts as inactive or inconclusive. Unless noted, on the % scale 0 is the no-effect control and ±100 the full control effect.
SMILES,HT1080-NT tox,HT1080 IDH1KD tx,DT40 TDP1 no CPT,TDP1 cell CPT,IL-1B inflam inh
CC[C@@]1([C@@H]2O[C@@H]([C@H]3O[C@@](O)(CO)[C@H](C)C[C@@H]3C)C[C@@H]2C)CC[C@H]([C@]2(C)CC[C@]3(C[C@H](O)[C@@H](C)[C@@H]([C@@H](C)[C@@H](OC)[C@H](C)C(=O)O)O3)O2)O1 (stereo in doubt),.,.,0.21µM*,0.23µM*,.
Cc1ccc(OCC(=O)N2CCN(Cc3ccc4c(c3)OCO4)CC2)cc1,2%,-15%,?,-6%,-11
COC[C@]12CN(C=O)C3C4C(OC)C1[C@@]3(C1CC3(O)C(OC)C(O)C4(OC(C)=O)C1C3OC(=O)c1ccccc1)[C@@H](OC)CC2O (some centres undefined),.,.,28%,19%,.
CCC(C)C1N=C(c2ccccc2)c2cc(Cl)ccc2N(CC(=O)NCc2ccco2)C1=O (centres undefined),-3%,-13%,-22%,-29%,-10
COc1ccccc1CNCC(=O)Nc1cc(S(=O)(=O)N2CCCCC2)ccc1C,-3%,0%,?,?,-60*
CCOC(=O)c1cccc(C2=C(CNC(C)=O)[C@H]3CC[C@@H](C2)N3Cc2ccccc2)c1,-3%,-2%,?,-3%,-15
Cc1ccc(S(=O)(=O)N2CCC(=O)N(CCOC(=O)Nc3cccc(Cl)c3)CC2)cc1,-1%,-2%,21µM*,12µM*,-12
CCCOC(C(=O)OC1CCN(C)CC1)(c1ccccc1)c1ccccc1,.,.,12µM*,21µM*,.
COC(=O)C1=C(c2ccc(OC)c(OC)c2)C[C@@H]2CC[C@H]1N2C(=O)NC(C)C,10%,15%,-20%,9%,14
CC12Cc3cn[nH]c3C=C1CCC1C2CCC2(C)C1CCC2(C)O (centres undefined),-10%,-17%,?,?,-91*
CCCc1cc(N2CCN(c3ccc(OC)cc3)CC2)n2cnnc2n1,.,.,12µM*,16µM*,.
CC1C(=O)OC2CCN3CC=C(COC(=O)[C@](C)(O)[C@]1(C)O)C23 (some centres undefined),.,.,-28%,?,.
O=C(Nc1ccc(Br)cc1)c1ccc(Cl)c(S(=O)(=O)N2CCCCCC2)c1,.,.,16µM*,?,.
CS(=O)(=O)OCC(O)C(O)COS(C)(=O)=O (centres undefined),.,.,11µM*,13µM*,.
CC12CC(=O)C3C(CCC4CC(=O)C=CC43C)C1CCC2=O (centres undefined),15%,16%,?,-21%,-93*
NC(=O)Cc1cccc(C(=O)c2ccccc2)c1N,.,.,?,-14%,.
COc1c(C)cc(C(=O)C2CCCN(Cc3cccc(C)n3)C2)cc1C (centres undefined),-2%,-9%,21µM*,?,19
CNc1ccc2oc(C[C@H]3O[C@]4(CC[C@H]3C)O[C@H]([C@H](C)C(=O)c3ccc[nH]3)[C@H](C)C[C@H]4C)nc2c1C(=O)O,.,.,1.1µM*,1.5µM*,.
O=c1c2ccccc2nc(/C=C/c2cccc3ccccc23)n1-c1ccccc1Cl,.,.,10µM*,12µM*,.
C=CCC1=C(C)C(OC(=O)C2C(C=C(C)C)C2(C)C)CC1=O (centres undefined),.,.,24µM*,?,.
CCOC(=O)C1(CCCc2ccccc2)CCN(C2CCC2)CC1,-4%,-9%,?,-23%,-24
Nc1c(C(=O)NCc2ccco2)c2nc3ccccc3nc2n1CCN1CCOCC1,?,?,?,?,-20
Cc1ccc2c(c1)C1CN(C)CCC1N2C(=O)c1ccccc1NS(=O)(=O)c1cccc(C(F)(F)F)c1 (centres undefined),-28%,?,13µM*,?,-5
COc1nc(NC2CCCCC2)nc(NC(C)(C)C)n1,-3%,1%,12µM*,?,?
CC1c2ccccc2-n2nncc2CN1CC1CCCCC1 (centres undefined),11%,9%,?,?,16
SMILES,HT1080-NT tox,HT1080 IDH1KD tx,DT40 TDP1 no CPT,TDP1 cell CPT,IL-1B inflam inh
CC(=O)[C@H]1CC[C@H]2[C@@H]3CC[C@@H]4C[C@H](O)CC[C@]4(C)[C@H]3CC[C@]12C,.,.,-20%,-9%,.
COc1ccc(CNC(=O)C2CCN(C(=O)c3cnn(-c4ccccc4)c3-n3cccc3)CC2)cc1,.,.,6.5µM*,16µM*,.
CCC(=NCC1CCCO1)c1c(O)n(-c2ccc(OC)cc2)c(=O)[nH]c1=O (centres undefined),0%,2%,1%,15%,-4
O=c1[nH]c(=O)n(C2CCCCCC2)c(O)c1C=NC1CCN(Cc2ccccc2)CC1,1%,0%,?,-29%,?
O=c1[nH]c2ccccc2c(=O)n1-c1ccc(Cl)c(Cl)c1,.,.,-14%,?,.
COC(=O)c1ccc(N2CCN(C)CC2)c([N+](=O)[O-])c1,2%,12%,0%,5%,-6
CCC1(c2ccccc2)C(=O)NC(=O)N(C(=O)c2ccccc2)C1=O (centres undefined),.,.,-21%,-19%,.
COC(=O)C1=C(c2ccc(-c3ccccc3)c(F)c2)C[C@@H]2CC[C@H]1N2C(=O)NCCc1ccccc1,-27%,?,16µM*,?,-10
COc1ccc(NC(=O)c2sc3nc4c(cc3c2N)N2CCC4CC2)cc1OC,.,.,26µM*,?,.
CCCCn1c(N)c(N(CC(C)C)C(=O)c2cc(Br)c(Br)s2)c(=O)[nH]c1=O,-1%,6%,23µM*,?,-26
CCOc1cc(/C=C2/C(=O)NC(=O)N(c3ccc(CC)cc3)C2=O)ccc1OC(=O)c1cccs1,-5%,3%,29µM*,-7%,3
O=C1NC(=S)NC(=O)C1C/C=C/c1ccccc1,4%,1%,?,-15%,28
CCCCc1ccc2[nH]cc(CCN)c2c1,?,?,21µM*,21µM*,-89*
CC12CCC(=O)C=C1CC(N1CC1)C1C2CCC2(C)C(O)CCC12 (centres undefined),10%,2%,2.6µM*,1.8µM*,-3
COC(=O)C1=C(c2cccc(C#N)c2)C[C@@H]2CC[C@H]1N2C(=O)NCCO,1%,19%,4%,-2%,6
COc1ccc(NC(=O)CSc2nc(-c3ccco3)cc(C(F)(F)F)n2)cc1OC,.,.,0.92µM*,1.5µM*,.
COc1ccc2[nH]c(C)c(CCNCc3cccnc3)c2c1,0%,-3%,10%,1%,-5
c1cc(CN2CCC3(CCNCC3)CC2)ccn1,.,.,-2%,-1%,.
CCOC(=O)c1cc2c(cn1)[C@@H](CCO)NC2,-2%,-1%,-2%,0%,-22
CN1CCc2nc(SCc3ccccc3Br)c(C#N)cc2C1,-8%,1%,18µM*,?,-17

# Screens: PubChem, National Center for Advancing Translational Sciences (NCATS)
